A number with no mark means an inactive call.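 The calls were made as follows: active = growth AUC significantly below the DMSO wells by Dunnett test; inactive = the rest.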

For this assay, the system named is Community 9. Put plainly: relative growth (AUC of 72 h growth curve relative to DMSO control, dAUC) (ratio); higher = more growth (less inhibition), active = hit call of the paper. The following applies: 20 µM. Put shortly:
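Relative growth (dAUC) is the spline-integrated area under the growth curve divided by the mean of the DMSO-only control wells. Cultures were isolates from Icelandic stream sediments and Silwood Park soil, plus whole sediment communities, grown to carrying capacity in Luria–Bertani medium and diluted 1:100 into 96-well plates containing each chemical at 20 µM (1% DMSO). A600 was read hourly for 72 h on a plate reader, with brief shaking before each read, and values were averaged over three biological replicates.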
Consider `Nc1c([N+](=O)[O-])ccc(Oc2ccccc2)c1Cl`, for which the relative growth is 0.907.
Consider `COCC(=O)N(c1c(C)cccc1C)[C@H](C)C(=O)OC`, for which the relative growth is 1.1.
Take `O=C(Nc1ccc(F)cc1F)c1cccnc1Oc1cccc(C(F)(F)F)c1`: the relative growth is 1.11.
Turning to `N#Cc1sc2c(=O)c3ccccc3c(=O)c=2sc1C#N`, the relative growth was 1.09.
In the case of `CC(C)OC(=O)Nc1cccc(Cl)c1`, the relative growth is 1.09.
For `N#C/N=C1\SCCN1Cc1ccc(Cl)nc1`, the relative growth is 1.09.
With `CC(Oc1ccc(Oc2ncc(C(F)(F)F)cc2Cl)cc1)C(=O)O` (stereo not drawn), the relative growth is 1.01.
To `Oc1ccccc1-c1ccccc1` belongs 0.974.
In the case of `C#CCOc1ccc(CCNC(=O)C(OCC#C)c2ccc(Cl)cc2)cc1OC` (stereo not drawn), the relative growth was 0.995.
As for `O=[N+]([O-])c1cc(C(F)(F)F)c(Cl)c([N+](=O)[O-])c1Nc1ncc(C(F)(F)F)cc1Cl`, the relative growth is 0.34 (active).
Take `CC(C)CC(C)c1sccc1NC(=O)c1cn(C)nc1C(F)(F)F` (stereo not drawn): the relative growth was 0.916.
For `O=C1C=C(N(Cc2ccc(Cl)nc2)CC(F)F)CO1`, the relative growth was 0.992.
`O=C(Nc1ccccc1-c1ccc(Cl)cc1)c1cccnc1Cl`: the relative growth was 0.999.
Consider `CC(C)N1C(=O)c2ccccc2NS1(=O)=O`, for which the relative growth is 1.01.
For the compound `CCC(=O)Nc1ccc(Cl)c(Cl)c1`, the relative growth is 1.03.
Turning to `ClC1C(Cl)C(Cl)C(Cl)C(Cl)C1Cl` (stereo not drawn), the relative growth was 0.963.
To `CN/C(=N\[N+](=O)[O-])NCc1cnc(Cl)s1` belongs 0.871; to `CCc1cnc(C2=NC(C)(C(C)C)C(=O)N2)c(C(=O)O)c1` (stereo not drawn), 0.98.

Source of the values: the supplement of paper PMC12067926.
